Assay results published in the supplement of paper PMC11732987, “Enantioselective OTUD7B fragment discovery through chemoproteomics screening and high-throughput optimisation” (Communications Chemistry, 2025).

target: T1, USP38 (UniProt Q8NB14); experiment: log2 ratio of Biotin-Ahx-Ub-VS probe labelling (compound/DMSO); higher = less target engagement, active = hit call of the paper (q ≤ 0.05, log2 ratio ≤ -1); conditions: compound concentration: 50uM; treatment time: 3 h
T1 sequence (whole entry): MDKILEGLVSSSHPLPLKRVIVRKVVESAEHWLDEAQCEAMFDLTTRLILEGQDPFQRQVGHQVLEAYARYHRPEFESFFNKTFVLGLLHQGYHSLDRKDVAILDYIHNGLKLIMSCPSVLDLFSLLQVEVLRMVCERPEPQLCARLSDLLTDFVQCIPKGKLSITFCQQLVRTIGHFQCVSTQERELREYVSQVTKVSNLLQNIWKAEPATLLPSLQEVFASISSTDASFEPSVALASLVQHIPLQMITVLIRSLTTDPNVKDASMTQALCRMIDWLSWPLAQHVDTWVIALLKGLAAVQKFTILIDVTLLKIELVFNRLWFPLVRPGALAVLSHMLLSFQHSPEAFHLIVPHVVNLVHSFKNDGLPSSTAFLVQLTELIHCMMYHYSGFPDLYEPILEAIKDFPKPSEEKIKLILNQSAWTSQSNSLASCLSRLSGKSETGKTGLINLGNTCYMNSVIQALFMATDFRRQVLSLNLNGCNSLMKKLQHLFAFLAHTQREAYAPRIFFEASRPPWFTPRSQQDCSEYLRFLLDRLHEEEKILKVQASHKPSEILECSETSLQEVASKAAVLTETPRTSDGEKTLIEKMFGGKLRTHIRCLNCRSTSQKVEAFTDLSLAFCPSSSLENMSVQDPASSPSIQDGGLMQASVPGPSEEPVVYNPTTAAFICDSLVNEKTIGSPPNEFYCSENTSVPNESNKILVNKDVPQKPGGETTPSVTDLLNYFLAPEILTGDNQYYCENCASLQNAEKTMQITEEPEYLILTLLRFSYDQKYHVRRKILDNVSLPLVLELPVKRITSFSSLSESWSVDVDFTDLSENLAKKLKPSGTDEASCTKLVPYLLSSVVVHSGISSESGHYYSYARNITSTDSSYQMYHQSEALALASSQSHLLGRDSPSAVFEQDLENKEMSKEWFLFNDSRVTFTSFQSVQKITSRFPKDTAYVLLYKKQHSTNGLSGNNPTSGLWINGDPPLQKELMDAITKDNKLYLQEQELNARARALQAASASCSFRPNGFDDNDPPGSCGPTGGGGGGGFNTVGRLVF
Experimental: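 Round 2 competitive ABPP in HEK293T lysate. Purified HTC-D2B compounds were tested at 50 and 200 µM for 3 h, followed by Biotin-Ahx-Ub-VS enrichment and diaPASEF LC-MS/MS. Values are the average log2 ratio (compound/DMSO) from an unpaired t-test (n=3 treated, n=26 DMSO).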

log2 ratio of Biotin-Ahx-Ub-VS probe labelling, inactive:
O=C(CCl)N1Cc2sccc2C(O)C1 (stereo unspecified) 0.173
COc1ccc(CN(C)C(=O)CCl)cc1 0.023
CCC1c2cc(Cl)c(OC)cc2CCN1C(=O)CCl (stereo unspecified) 0.207
O=C(CCl)N1CCc2nc(-c3ccccc3)ncc2C1 0.272
O=C(CCl)NC1CCCc2ccccc21 (stereo unspecified) 0.0146
CN(Cc1cccc(Br)c1)C(=O)CCl 0.171
O=C(CCl)NC(c1cccs1)C1CCCC1 (stereo unspecified) 0.192
COc1cccc(CN(CCCc2ccccc2)C(=O)CCl)c1 -0.105
O=C(CCl)N1CCc2cc(Cl)c(Cl)cc2C1 0.253
CCCC1c2cc(OC)c(OC)cc2CCN1C(=O)CCl (stereo unspecified) -0.184
O=C(CCl)NC1CCSc2ccccc21 (stereo unspecified) 0.05
O=C(CCl)N1CCc2scc(Br)c2C1 0.0294
O=C(CCl)N[C@H]1CCCc2ccccc21 0.0645
Cc1ccccc1COc1cccc(CN(C)C(=O)CCl)c1 -0.192
O=C(CCl)N1CCc2nocc2C1 -0.0321
O=C(CCl)NC1CCOc2ccc(Cl)cc21 (stereo unspecified) 0.126
CN(Cc1ccccc1)C(=O)CCl -0.0215
Cl.Cl.O=C(CCl)N1CCc2nc(N3CCN(c4ccc(F)cc4)CC3)ncc2C1 0.202

same assay, conditions: compound concentration: 200uM; treatment time: 3 h

log2 ratio of Biotin-Ahx-Ub-VS probe labelling, inactive:
O=C(CCl)N1Cc2sccc2C(O)C1 (stereo unspecified) -0.212
COc1ccc(CN(C)C(=O)CCl)cc1 -0.826
CCC1c2cc(Cl)c(OC)cc2CCN1C(=O)CCl (stereo unspecified) -0.934
O=C(CCl)N1CCc2nc(-c3ccccc3)ncc2C1 -0.407
O=C(CCl)NC1CCCc2ccccc21 (stereo unspecified) -0.162
CN(Cc1cccc(Br)c1)C(=O)CCl -0.322
O=C(CCl)NC(c1cccs1)C1CCCC1 (stereo unspecified) -0.22
COc1cccc(CN(CCCc2ccccc2)C(=O)CCl)c1 -0.679
O=C(CCl)N1CCc2cc(Cl)c(Cl)cc2C1 -0.962
CCCC1c2cc(OC)c(OC)cc2CCN1C(=O)CCl (stereo unspecified) -0.48
O=C(CCl)NC1CCSc2ccccc21 (stereo unspecified) -0.3
O=C(CCl)N1CCc2scc(Br)c2C1 -0.844
O=C(CCl)N[C@H]1CCCc2ccccc21 -0.252
Cc1ccccc1COc1cccc(CN(C)C(=O)CCl)c1 -0.383
O=C(CCl)N1CCc2nocc2C1 -0.473
O=C(CCl)NC1CCOc2ccc(Cl)cc21 (stereo unspecified) -0.261
CN(Cc1ccccc1)C(=O)CCl -0.641
Cl.Cl.O=C(CCl)N1CCc2nc(N3CCN(c4ccc(F)cc4)CC3)ncc2C1 -0.918
